Inconclusive results are not listed. Where a call stands in place of a potency, no number is given. A number with no mark means an inactive call. Active and inactive are the calls of the source. Calls follow the shape of the full dose curve.
Molecular target: Beta-2 adrenergic receptor (Homo sapiens) (UniProt P07550)
Assay: Adrenergic beta2 receptor (ADRB2) small molecule agonists, cell-based qHTS assay (AID 1963593);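 also: CHO cells stably overexpressing human ADRB2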
Method in brief: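 CHO cells stably over-expressing ADRB2 were plated overnight at 37C, then dosed with compounds plus a stimulation mix containing 100uM IBMX and 25uM Ro-20-1724 for 0.5hr at room temperature. cAMP was measured by HTRF competition, 1hr.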

Beta-2 adrenergic receptor (Homo sapiens), sequence (P07550 whole entry, looked up): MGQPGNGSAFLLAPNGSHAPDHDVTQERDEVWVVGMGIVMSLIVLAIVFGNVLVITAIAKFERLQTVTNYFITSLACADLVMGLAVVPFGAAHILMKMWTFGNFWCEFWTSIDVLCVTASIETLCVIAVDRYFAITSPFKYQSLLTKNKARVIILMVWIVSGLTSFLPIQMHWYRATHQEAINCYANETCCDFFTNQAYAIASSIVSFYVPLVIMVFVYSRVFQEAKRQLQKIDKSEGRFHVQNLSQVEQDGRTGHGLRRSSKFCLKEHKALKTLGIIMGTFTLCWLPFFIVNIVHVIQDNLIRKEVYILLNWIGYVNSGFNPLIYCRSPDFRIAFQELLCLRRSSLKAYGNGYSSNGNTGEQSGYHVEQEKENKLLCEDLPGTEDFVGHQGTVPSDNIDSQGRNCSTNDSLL

Structure (SMILES) | Potency | activation
NC1(c2ccccc2)CCCCC1 | inactive | –
CC(C)C1(C)N=C(c2ncccc2C(=O)O)NC1=O (stereo not given) | inactive | –
CCCCCCCCOC(=O)c1ccccc1C(=O)OCCCCCCCC | inactive | –
CSc1nnc(C(C)(C)C)c(=O)n1N | inactive | –
CCC(C)n1c(=O)[nH]c(C)c(Br)c1=O (stereo not given) | inactive | –
CN(C)CCO | inactive | –
NC(=O)OCCCc1ccccc1 | inactive | –
NCc1cccnc1 | inactive | –
CCN(CC)C1CCCCC1 | inactive | –
CC(C)OC(=O)Nc1cccc(Cl)c1 | inactive | –
OC(O)C(Cl)(Cl)Cl | inactive | –
O=NN1CCCC1 | inactive | –
CCC(C)c1ccc(O)cc1 (stereo not given) | inactive | –
C=C(C)C#N | inactive | –
CC(C)(Cl)Cl | inactive | –
Cc1ccc(N=C=O)cc1N=C=O | inactive | –
CCCCC(C#N)(Cn1cncn1)c1ccc(Cl)cc1 (stereo not given) | inactive | –
Cl/C=C/Cl | inactive | –
COc1nc(NC(C)C)nc(NC(C)C)n1 | inactive | –
Clc1cccc(C(Cl)(Cl)Cl)n1 | inactive | –

Structure (SMILES) | Potency | activation
COC[C@@H](NC(C)=O)C(=O)NCc1ccccc1 | inactive | –
O=C(Cl)OCc1ccccc1 | inactive | –
N#CCNCC#N | inactive | –
Cc1ccc2ccccc2c1 | inactive | –
CC1(C)[C@H](C(=O)O[C@H](C#N)c2cccc(Oc3ccccc3)c2)[C@@H]1/C=C(\Cl)C(F)(F)F | inactive | –
c1ccc(C2CO2)cc1 (stereo not given) | inactive | –
CCCCCCCCCCBr | inactive | –
c1ccc(OP(Oc2ccccc2)Oc2ccccc2)cc1 | inactive | –
COC(=O)c1cncn1C(C)c1ccccc1 (stereo not given) | inactive | –
NCC(O)c1ccc(O)cc1 (stereo not given) | inactive | –
Oc1ccccc1Cl | inactive | –
Clc1ccc(C(Cl)(Cl)Cl)cn1 | inactive | –
CC[N+]1(CC)CCC(OC(=O)C(O)(c2ccccc2)c2ccccc2)C1 (stereo not given) | inactive | –
Cc1ccc([N+](=O)[O-])cc1 | inactive | –
CC(=O)C(Cl)Cl | inactive | –
C#CCO | inactive | –
Cc1ccc(N)c(N)c1 | inactive | –
COc1cc(N)c(Cl)cc1C(=O)NC1CN2CCC1CC2 (stereo not given) | inactive | –
CCOC(=O)c1ccccc1C(=O)OCC | inactive | –
CCc1cccc(C)c1N(C(=O)CCl)C(C)COC (stereo not given) | inactive | –

Structure (SMILES) | Potency | activation
COc1ccccc1OC | inactive | –
N#Cc1ccncc1 | inactive | –
CCN(CC)c1ccccc1 | inactive | –
Cc1ccccc1[N+](=O)[O-] | inactive | –
CC1OC(C)OC(C)O1 (stereo not given) | inactive | –
N#Cc1ccccn1 | inactive | –
O=C(NC(=O)c1ccccc1Cl)Nc1ccc(OC(F)(F)F)cc1 | inactive | –
Oc1ccccc1-c1ccccc1 | inactive | –
COC(=O)c1c(C(F)F)nc(C(F)(F)F)c(C2=NCCS2)c1CC(C)C | inactive | –
O=C(CBr)c1ccc(O)cc1 | inactive | –
CCCN(CCC)c1c([N+](=O)[O-])cc(C(C)C)cc1[N+](=O)[O-] | inactive | –
Brc1c(Br)c(Br)c(Oc2c(Br)c(Br)c(Br)c(Br)c2Br)c(Br)c1Br | – | -14.9% [at 19 µM]
C/C(=N\NC(=O)Nc1cc(F)cc(F)c1)c1ncccc1C(=O)O | inactive | –
Oc1cc(Cl)ccc1Cl | inactive | –
Nc1ccc(Cc2ccc(N)cc2)cc1 | inactive | –
CC12CC1(C)C(=O)N(c1cc(Cl)cc(Cl)c1)C2=O (stereo not given) | inactive | –
ClC1=C(Cl)[C@]2(Cl)[C@@H]3[C@@H](Cl)[C@H](Cl)C[C@@H]3[C@@]1(Cl)C2(Cl)Cl | inactive | –
CN(C)NC(=O)CCC(=O)O | inactive | –
Nc1ccc(Cl)cc1 | inactive | –
COC(=O)c1ccc(CBr)cc1 | inactive | –

Reference: PubChem BioAssay (Tox21)
